Bioassay records (PubChem)
MazEF act – increases E. coli MazEF RNase cleavage of RNA; activation, % at 20 µM; P0AE70; AID 504720; FAM/BHQ RNA-DNA oligo cleavage fluorescence, 5 h; 350,000 compounds, 0.32% hits; in the data active means activation above about 50%
PfHsp40 rescue – restores yeast growth despite PfHsp40 toxicity; S. cerevisiae expressing PfHsp40, growth rescue, ATP luminescence; growth rescue, % at 12.5 µM; 340,000 compounds, 0.68% hits; in the data active means growth rescue above about 28%, passing the limit was not always enough; inconclusive means no clear call, values can overlap the other calls;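 further: yeast W303a lacking pdr1 and pdr3 grown in galactose medium; growth measured after three days at 30 °C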
BoNT A protease – inhibitors of Botulinum neurotoxin A light chain protease; inhibition, % at 10 µM; multiplex microsphere protease substrate cleavage, flow cytometry; AID 588499; 360,000 compounds, 0.17% hits; further: plate controls were buffer without enzyme for full effect and enzyme alone for no effect
Anthrax LF prot – blocks Bacillus anthracis lethal factor protease. 360,000 compounds, 0.12% hits. inhibition, % at 10 µM. multiplex microsphere protease cleavage assay, LF; further: plate controls were buffer without enzyme for full effect and enzyme alone for no effect
Target sequence (P15917 whole entry, looked up): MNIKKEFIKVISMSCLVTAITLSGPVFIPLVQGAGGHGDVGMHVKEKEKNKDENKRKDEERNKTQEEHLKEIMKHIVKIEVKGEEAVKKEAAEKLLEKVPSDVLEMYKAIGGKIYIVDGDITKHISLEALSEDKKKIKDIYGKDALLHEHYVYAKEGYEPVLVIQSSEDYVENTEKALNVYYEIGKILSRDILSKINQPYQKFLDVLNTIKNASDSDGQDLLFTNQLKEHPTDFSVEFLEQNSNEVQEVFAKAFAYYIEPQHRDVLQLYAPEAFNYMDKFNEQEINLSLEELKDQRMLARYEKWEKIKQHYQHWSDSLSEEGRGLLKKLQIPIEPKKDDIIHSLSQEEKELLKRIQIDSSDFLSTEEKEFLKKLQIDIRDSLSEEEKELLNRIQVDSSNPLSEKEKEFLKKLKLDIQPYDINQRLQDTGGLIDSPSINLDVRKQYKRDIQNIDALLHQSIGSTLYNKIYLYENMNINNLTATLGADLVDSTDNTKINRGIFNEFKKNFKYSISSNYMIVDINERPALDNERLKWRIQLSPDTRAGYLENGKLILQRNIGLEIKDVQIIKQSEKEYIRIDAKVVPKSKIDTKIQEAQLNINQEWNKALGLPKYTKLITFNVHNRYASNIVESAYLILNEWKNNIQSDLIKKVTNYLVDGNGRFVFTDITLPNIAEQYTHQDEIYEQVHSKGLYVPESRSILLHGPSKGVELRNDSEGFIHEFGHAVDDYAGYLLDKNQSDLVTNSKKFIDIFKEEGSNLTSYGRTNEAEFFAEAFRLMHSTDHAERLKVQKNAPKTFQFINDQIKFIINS
Bead autofluor – flagged as autofluorescent in microsphere protease counterscreen. compound autofluorescence counterscreen, microsphere flow cytometry; hits give high values. fluorescence intensity (test concentration not listed). 360,000 compounds, 3.1% hits. AID 624483; in the data active means fluorescence intensity above about 16000; inconclusive means no clear call, values can overlap the other calls
BoNT F protease – inhibitors of Botulinum neurotoxin F light chain protease. Multiplex microsphere protease cleavage assay, flow cytometry. inhibition, % at 10 µM. 360,000 compounds, 0.22% hits. AID 588497; in the data active means inhibition above about 35%, passing the limit was not always enough; inconclusive means no clear call, values can overlap the other calls; further: plate controls were buffer without enzyme for full effect and enzyme alone for no effect
Active calls of the source: *. An excerpt weighted towards active compounds, which were near 4.3% of everything screened. Unless noted, no stated cut-off is given here; in the data, active means inhibition above about 30%; inconclusive means no clear call, values can overlap the other calls; inactive means below that.

C/C(N)=C(/C#N)C(=O)CSc1nc2cc(Cl)ccc2s1 was read as MazEF act -13.1, PfHsp40 rescue -0.2, BoNT A protease inconclusive, Anthrax LF prot 1.2, Bead autofluor 24839* and BoNT F protease -4.7.
Screening CCCc1nc2oc3c(NCC4CCCO4)ncnc3c2c2c1COC(C)(C)C2 (stereo unspecified) returned MazEF act 7.2, PfHsp40 rescue -0.9, BoNT A protease 0.7, Anthrax LF prot 1.4, Bead autofluor 22258* and BoNT F protease -0.4.
Screening Oc1c(Br)cc(Br)cc1CNc1ccc(F)cc1 returned MazEF act -9.3, PfHsp40 rescue 186.8*, BoNT A protease -1.0, Anthrax LF prot 0.0, Bead autofluor 2212 and BoNT F protease -5.5.
For COc1cccc2c1OC[C@@H](CO)[C@H]2N(C)C(=O)Nc1ccc(Cl)cc1 the results were MazEF act 0.0, PfHsp40 rescue 0.5, BoNT A protease 5.5, Anthrax LF prot -0.9, Bead autofluor 21011* and BoNT F protease 9.6.
`COCCNC(=O)Cn1nc(-c2ccccc2OC)ccc1=O` gave MazEF act -0.2, PfHsp40 rescue -0.2, BoNT A protease 1.5, Anthrax LF prot -3.1, Bead autofluor 22415* and BoNT F protease -0.2.
Screening Cc1ccc(S(=O)(=O)CC2CSc3nc(N)cc(=O)n32)cc1 (stereo unspecified) returned MazEF act 3.1, PfHsp40 rescue -0.9, BoNT A protease inconclusive, Anthrax LF prot -1.2, Bead autofluor 21227* and BoNT F protease 1.7.
Screening COc1ccccc1NC(=O)CSc1ncn(-c2ccccc2)n1 returned MazEF act 4.2, PfHsp40 rescue 0.3, BoNT A protease inconclusive, Anthrax LF prot -5.3, Bead autofluor 20548* and BoNT F protease 8.7.
For CC(C)Cc1cc(C(=O)O)c2ccccc2n1 the results were MazEF act -0.4, PfHsp40 rescue -0.6, BoNT A protease -9.4, Anthrax LF prot -3.4, Bead autofluor 18252* and BoNT F protease -11.5.
Cc1cc(NC(=O)Cn2cc(C(F)(F)F)cc(Cl)c2=O)no1 was read as MazEF act 0.1, PfHsp40 rescue 0.9, BoNT A protease inconclusive, Anthrax LF prot -0.2, Bead autofluor 21524* and BoNT F protease -4.6.
`COc1cc(OC)c(NC(=S)Nc2cccc(C(C)=O)c2)cc1Cl` gave MazEF act -0.9, PfHsp40 rescue -0.4, BoNT A protease -0.3, Anthrax LF prot 0.0, Bead autofluor 2551 and BoNT F protease 2.0.
For C=CC[C@@H](Cc1ccc(F)cc1)C(=O)OC[C@H]1CCCN1C(=O)[C@H](CC=C)CC(=O)N[C@H](CO)Cc1ccccc1 the results were MazEF act -0.5, PfHsp40 rescue 21.4, BoNT A protease 0.3, Anthrax LF prot -6.4, Bead autofluor 2842 and BoNT F protease -6.1.
`CC(Nc1nc(N2CCNCC2)nc2ccccc12)c1ccccc1` (stereo unspecified) gave MazEF act -17.3, PfHsp40 rescue -0.3, BoNT A protease -0.7, Anthrax LF prot -3.9, Bead autofluor 3935 and BoNT F protease -6.1.
For OC(Cn1cncn1)(c1ccc(F)cc1)c1ccc(Cl)cc1 (stereo unspecified) the results were MazEF act 8.6, PfHsp40 rescue 108.3*, BoNT A protease -3.8, Anthrax LF prot 18.9, Bead autofluor 3913 and BoNT F protease inconclusive.
`CCn1c(SCC(=O)N(C)c2c(N)n(Cc3ccccc3)c(=O)[nH]c2=O)nc2ccccc21` gave MazEF act -0.6, PfHsp40 rescue -0.3, BoNT A protease -0.1, Anthrax LF prot -6.6, Bead autofluor 4058 and BoNT F protease 2.4.
Cc1ccc(OCc2nnc(SCC(=O)Nc3ccc4c(c3)OCO4)n2C)cc1 was read as MazEF act 4.3, PfHsp40 rescue 0.2, BoNT A protease -8.1, Anthrax LF prot -5.8, Bead autofluor 26293* and BoNT F protease -14.4.
`Cc1cc(C)cc(OCC(=O)OC/C(O)=C(\C#N)c2nc3ccccc3[nH]2)c1` gave MazEF act 6.7, PfHsp40 rescue 28.4*, BoNT A protease 2.6, Anthrax LF prot -0.8, Bead autofluor 2737 and BoNT F protease -3.6.
`COc1ccc(C(=O)O)cc1NC(=S)NC(=O)C(c1ccccc1)c1ccccc1` gave MazEF act 0.1, PfHsp40 rescue 3.1, BoNT A protease 1.0, Anthrax LF prot 2.7, Bead autofluor 5653 and BoNT F protease 6.1.
For Cc1[nH]c2ccccc2c1C(=O)CN1CC(C)OC(C)C1 (stereo unspecified) the results were MazEF act 7.6.
O=C(NNC(=O)c1cc2ccccc2cc1O)Nc1ccccc1F was read as MazEF act 4.5, PfHsp40 rescue 119.9*, BoNT A protease -2.3, Anthrax LF prot 0.3, Bead autofluor 6551 and BoNT F protease -13.0.
Cc1cccc(Cn2ccc(NC(=O)c3ccc4c(c3)OCO4)n2)c1 was read as MazEF act 1.1, PfHsp40 rescue 0.8, BoNT A protease 0.0, Anthrax LF prot 0.2, Bead autofluor 3173 and BoNT F protease 2.3.
For CC1(C)CC(=O)C(N=Nc2cc3c(cc2[N+](=O)[O-])OCCO3)=C(O)C1 the results were MazEF act 93.2*, PfHsp40 rescue -1.0, BoNT A protease -0.5, Anthrax LF prot -6.9, Bead autofluor 3229 and BoNT F protease -2.4.
`CCOc1cc(/C=C\[N+](=O)[O-])ccc1OCC(=O)N1CCOCC1` gave MazEF act -6.3, PfHsp40 rescue 34.9*, BoNT A protease -0.3, Anthrax LF prot -2.5, Bead autofluor 4100 and BoNT F protease 2.3.
CCN(CC)C(=O)CSc1nc2c(sc(=S)n2-c2ccccc2)c(=O)n1Cc1ccco1 was read as MazEF act 4.5, PfHsp40 rescue -1.2, BoNT A protease 2.4, Anthrax LF prot -2.9, Bead autofluor 21125* and BoNT F protease 6.0.
CCOC(=O)c1c(C)[nH]c(C)c1C(=O)COC(=O)COc1ccc(Cl)c(C)c1 was read as MazEF act 6.8, PfHsp40 rescue -0.4, BoNT A protease -0.5, Anthrax LF prot 4.2, Bead autofluor 5127 and BoNT F protease -1.0.
O=S(=O)(Nc1nnc(C2CC2)s1)c1ccccc1 was read as MazEF act 0.2, PfHsp40 rescue 0.5, BoNT A protease -0.8, Anthrax LF prot -6.5, Bead autofluor 3742 and BoNT F protease -7.6.
For COc1ccc(-c2nnc3sc(COc4ccc(C)cc4)nn23)cc1 the results were MazEF act 29.6, PfHsp40 rescue 0.2, BoNT A protease 0.8, Anthrax LF prot -5.7, Bead autofluor 4619 and BoNT F protease inconclusive.
For CCOC(=O)CCS(=O)(=O)c1nc(-c2ccccc2)cc(C(F)(F)F)n1 the results were MazEF act 1.2, PfHsp40 rescue 0.5, BoNT A protease -1.0, Anthrax LF prot -1.5, Bead autofluor 2373 and BoNT F protease -0.4.
Screening CCOc1ccccc1N1CCN(Cc2ccc(OC)c(OC)c2OC)CC1 returned MazEF act -2.2, PfHsp40 rescue -1.5, BoNT A protease inconclusive, Anthrax LF prot -4.0, Bead autofluor 21368* and BoNT F protease 4.8.
